Reference: ChEMBL document CHEMBL1961873, “Compounds: GSK PKIS; Assays: Nanosyn kinase panel” (2012)

molecular target: Vascular endothelial growth factor receptor 2 (Homo sapiens) (UniProt P35968); details: at 1 µM;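 note: each value is the mean percent inhibition of KDR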
Sequence (P35968 whole entry): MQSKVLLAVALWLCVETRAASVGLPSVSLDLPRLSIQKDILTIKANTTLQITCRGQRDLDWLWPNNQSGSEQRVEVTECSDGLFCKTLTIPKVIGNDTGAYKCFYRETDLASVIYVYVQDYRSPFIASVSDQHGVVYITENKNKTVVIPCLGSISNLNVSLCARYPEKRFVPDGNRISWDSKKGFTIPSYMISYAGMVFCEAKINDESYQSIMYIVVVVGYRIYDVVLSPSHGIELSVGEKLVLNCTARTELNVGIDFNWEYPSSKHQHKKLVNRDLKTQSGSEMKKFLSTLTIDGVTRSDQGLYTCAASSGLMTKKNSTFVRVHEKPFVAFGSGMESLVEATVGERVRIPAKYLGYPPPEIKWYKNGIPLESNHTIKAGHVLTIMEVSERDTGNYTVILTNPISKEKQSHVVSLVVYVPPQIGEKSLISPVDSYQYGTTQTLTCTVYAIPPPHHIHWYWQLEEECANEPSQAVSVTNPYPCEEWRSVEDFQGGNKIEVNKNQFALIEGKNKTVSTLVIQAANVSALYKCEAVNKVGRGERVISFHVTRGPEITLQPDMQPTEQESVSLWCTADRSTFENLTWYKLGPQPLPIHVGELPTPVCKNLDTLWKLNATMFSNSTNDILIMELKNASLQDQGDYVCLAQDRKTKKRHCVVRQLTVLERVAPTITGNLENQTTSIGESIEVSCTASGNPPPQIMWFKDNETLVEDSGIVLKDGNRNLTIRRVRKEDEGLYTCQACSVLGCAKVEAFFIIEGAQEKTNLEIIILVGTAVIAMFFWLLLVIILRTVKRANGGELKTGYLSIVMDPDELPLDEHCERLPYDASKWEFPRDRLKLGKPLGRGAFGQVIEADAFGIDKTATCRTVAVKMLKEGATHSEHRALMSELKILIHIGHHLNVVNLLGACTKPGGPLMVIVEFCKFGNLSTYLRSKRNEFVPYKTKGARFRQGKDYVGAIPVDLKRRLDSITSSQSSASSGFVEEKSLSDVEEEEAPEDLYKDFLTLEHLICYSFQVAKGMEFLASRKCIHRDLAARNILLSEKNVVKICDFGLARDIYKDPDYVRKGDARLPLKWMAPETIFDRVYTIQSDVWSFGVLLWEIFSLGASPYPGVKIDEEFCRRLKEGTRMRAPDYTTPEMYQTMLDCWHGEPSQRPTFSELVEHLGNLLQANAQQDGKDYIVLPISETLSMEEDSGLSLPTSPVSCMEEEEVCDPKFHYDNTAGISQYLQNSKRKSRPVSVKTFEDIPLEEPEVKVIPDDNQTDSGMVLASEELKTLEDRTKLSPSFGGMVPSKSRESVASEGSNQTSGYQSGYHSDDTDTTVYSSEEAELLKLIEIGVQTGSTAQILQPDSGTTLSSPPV

Structure (SMILES)	inhibition [%]
N#Cc1c(NC(=O)c2cccc3ccccc23)sc2c1CCCC2	9.83
COc1cc(C=NNc2ncnc3c2cnn3-c2ccccc2)ccc1O	49.6
CC(C)=Cc1cccc2c1/C(=N/Nc1ccc(S(N)(=O)=O)cc1)C(=O)N2	48.5
Cc1ccc(NC(=O)c2ccnc(N3CCCC3)c2)cc1-c1ccc(C(=O)NCC2CC2)cc1	10.2
Nc1nc(-c2ccc3c(c2)C(=Cc2cc(Br)c(O)c(Br)c2)C(=O)N3)cs1	11.3
CS(=O)(=O)CCNCc1ccc(-c2ccc3ncnc(Nc4ccc(OCc5cccc(F)c5)c(C(F)(F)F)c4)c3c2)o1	3.93
COc1ccc(-c2coc3ncnc(N)c23)cc1	9
CCCN1CCC=C(c2ccc(Nc3nc(Nc4ccccc4C(N)=O)c4cc[nH]c4n3)c(C)c2)C1	17.7
O=C1NC(=O)C(c2cccc(Cl)c2)=C1Nc1ccc(O)c(Cl)c1	20.1
COc1cc2ncn(-c3cc(O[C@H](C)c4ccccc4Cl)c(C(N)=O)s3)c2cc1OC	72.5
CC1=C(C(=O)Nc2ccc3[nH]ncc3c2)C(c2ccc3ccccc3c2)CC(=O)N1 (stereo unspecified)	12.5
O=C1NC(=O)C(c2ccc(Cl)cc2)=C1Nc1ccc(Cl)c(C(=O)O)c1	9.16
c1cnn2ncc(-c3ccnc(Nc4ccc5c(c4)OCCO5)n3)c2c1	37.4
COc1cc2ncn(-c3cc(O[C@@H](C)c4ccccc4Cl)c(C(N)=O)s3)c2cc1OC	67.7
CCn1c(-c2nonc2N)nc2c(C#CC(C)(C)O)nc(CN3CCCC3)cc21	20.1
CCn1c(-c2nonc2N)nc2ccncc21	2.46
CNC(=O)c1cncc(/C=C/c2c(Cl)cccc2Cl)c1	13.1

Structure (SMILES)	inhibition [%]
Cc1nnc(-c2ccc(C)c(-c3ccc(C(=O)Nc4cccc(C#N)c4)cc3)c2)o1	7.82
CN(C)c1cc2c(Nc3ccc4nc(Cc5ccccc5)[nH]c4c3)ncnc2cn1	10.4
Cc1cccc(-c2n[nH]cc2-c2ccc3ncccc3n2)n1	83.2
CS(=O)(=O)CCN(CC#N)Cc1ccc(-c2ccc3ncnc(Nc4ccc(OCc5cccc(F)c5)c(Cl)c4)c3c2)o1	7.7
CCn1c(-c2nonc2N)nc2c(C#CC(C)(C)O)nc(OC[C@@H](N)c3ccccc3)cc21	71.2
CC(=O)Nc1cccc(C#Cc2cncnc2Nc2ccc(OCc3cccc(F)c3)c(Cl)c2)n1	2.74
CC1=C(C(=O)Nc2ccc3[nH]ncc3c2)C(c2ccc(Cl)c(Cl)c2)CC(=O)N1 (stereo unspecified)	5.12
O=C1Nc2ccc(C(=O)c3ccco3)cc2C1=Cc1cc(Cl)c(O)c(Cl)c1	18.7
CS(=O)(=O)Nc1ccc(N/C=C2\C(=O)Nc3ccccc32)cc1	46.7
COc1cc2ncn(-c3cc(OCc4ccccc4Cl)c(C(N)=O)s3)c2cc1OC	53.9
Fc1cccc(COc2ccc(Nc3ncnc4sc(-c5cccs5)cc34)cc2Cl)c1	7.67
[O-][S+]1CCN(Cc2ccc(-c3ccc4ncnc(Nc5ccc(OCc6ccccc6)c(F)c5)c4c3)o2)CC1	6.19
Cc1ccc(C(=O)NC2CCCCC2)cc1-c1ccc(C(=O)NCC2CC2)cc1	8.4
Cc1nn(C)c2cc(N(C)c3ccnc(Nc4cccc(S(N)(=O)=O)c4)n3)ccc12	68.5
CCN1CCC(CC(=O)Nc2n[nH]c3nc(-c4cccs4)c(Br)cc23)CC1	15.5
COc1ccc(-c2nn3ncccc3c2-c2ccnc(Nc3ccc(Cl)c(C(F)(F)F)c3)n2)cc1	4.52

molecular target: Mast/stem cell growth factor receptor Kit (Homo sapiens) (UniProt P10721); details: at 0.1 µM;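 note: values are mean inhibition of KIT, from the GSK PKIS dataset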
Sequence (P10721 whole entry): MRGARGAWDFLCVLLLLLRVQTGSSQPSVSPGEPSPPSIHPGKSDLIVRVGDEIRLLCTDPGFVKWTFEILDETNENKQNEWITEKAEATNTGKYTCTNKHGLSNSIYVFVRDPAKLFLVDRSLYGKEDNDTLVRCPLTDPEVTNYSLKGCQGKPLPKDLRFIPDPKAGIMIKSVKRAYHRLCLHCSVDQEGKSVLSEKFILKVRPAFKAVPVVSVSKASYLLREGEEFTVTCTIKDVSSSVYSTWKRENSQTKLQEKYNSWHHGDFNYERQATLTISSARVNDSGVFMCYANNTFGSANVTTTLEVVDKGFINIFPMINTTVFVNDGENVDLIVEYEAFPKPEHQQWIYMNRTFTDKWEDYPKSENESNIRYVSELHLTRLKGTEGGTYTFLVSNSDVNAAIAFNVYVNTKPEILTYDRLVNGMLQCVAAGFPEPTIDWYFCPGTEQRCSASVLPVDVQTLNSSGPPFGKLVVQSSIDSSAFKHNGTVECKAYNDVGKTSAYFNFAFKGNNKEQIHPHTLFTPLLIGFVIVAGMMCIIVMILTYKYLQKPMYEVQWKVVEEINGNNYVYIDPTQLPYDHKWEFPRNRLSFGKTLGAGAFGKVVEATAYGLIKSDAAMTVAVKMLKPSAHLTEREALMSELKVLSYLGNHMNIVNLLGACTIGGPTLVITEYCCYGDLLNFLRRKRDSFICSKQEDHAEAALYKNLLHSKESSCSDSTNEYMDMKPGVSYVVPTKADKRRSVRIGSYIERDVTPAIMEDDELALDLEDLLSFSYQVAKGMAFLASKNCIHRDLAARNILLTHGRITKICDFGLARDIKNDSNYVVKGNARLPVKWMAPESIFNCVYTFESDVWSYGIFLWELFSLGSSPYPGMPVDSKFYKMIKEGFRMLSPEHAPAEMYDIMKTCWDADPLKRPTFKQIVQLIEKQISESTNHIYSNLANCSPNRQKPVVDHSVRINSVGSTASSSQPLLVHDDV

Structure (SMILES)	inhibition [%]
N#Cc1c(NC(=O)c2cccc3ccccc23)sc2c1CCCC2	2.71
COc1cc(C=NNc2ncnc3c2cnn3-c2ccccc2)ccc1O	15
CC(C)=Cc1cccc2c1/C(=N/Nc1ccc(S(N)(=O)=O)cc1)C(=O)N2	14.1
Cc1ccc(NC(=O)c2ccnc(N3CCCC3)c2)cc1-c1ccc(C(=O)NCC2CC2)cc1	5.54
Nc1nc(-c2ccc3c(c2)C(=Cc2cc(Br)c(O)c(Br)c2)C(=O)N3)cs1	-0.22
CS(=O)(=O)CCNCc1ccc(-c2ccc3ncnc(Nc4ccc(OCc5cccc(F)c5)c(C(F)(F)F)c4)c3c2)o1	3.96
COc1ccc(-c2coc3ncnc(N)c23)cc1	5.17
CCCN1CCC=C(c2ccc(Nc3nc(Nc4ccccc4C(N)=O)c4cc[nH]c4n3)c(C)c2)C1	4.24
O=C1NC(=O)C(c2cccc(Cl)c2)=C1Nc1ccc(O)c(Cl)c1	-3.91
COc1cc2ncn(-c3cc(O[C@H](C)c4ccccc4Cl)c(C(N)=O)s3)c2cc1OC	7.11
CC1=C(C(=O)Nc2ccc3[nH]ncc3c2)C(c2ccc3ccccc3c2)CC(=O)N1 (stereo unspecified)	2.51
O=C1NC(=O)C(c2ccc(Cl)cc2)=C1Nc1ccc(Cl)c(C(=O)O)c1	-0.92
c1cnn2ncc(-c3ccnc(Nc4ccc5c(c4)OCCO5)n3)c2c1	95
COc1cc2ncn(-c3cc(O[C@@H](C)c4ccccc4Cl)c(C(N)=O)s3)c2cc1OC	4.65
CCn1c(-c2nonc2N)nc2c(C#CC(C)(C)O)nc(CN3CCCC3)cc21	-3.09
CCn1c(-c2nonc2N)nc2ccncc21	-0.66
CNC(=O)c1cncc(/C=C/c2c(Cl)cccc2Cl)c1	5.81

Structure (SMILES)	inhibition [%]
Cc1nnc(-c2ccc(C)c(-c3ccc(C(=O)Nc4cccc(C#N)c4)cc3)c2)o1	5.68
CN(C)c1cc2c(Nc3ccc4nc(Cc5ccccc5)[nH]c4c3)ncnc2cn1	4.97
Cc1cccc(-c2n[nH]cc2-c2ccc3ncccc3n2)n1	-0.25
CS(=O)(=O)CCN(CC#N)Cc1ccc(-c2ccc3ncnc(Nc4ccc(OCc5cccc(F)c5)c(Cl)c4)c3c2)o1	-0.23
CCn1c(-c2nonc2N)nc2c(C#CC(C)(C)O)nc(OC[C@@H](N)c3ccccc3)cc21	-1.3
CC(=O)Nc1cccc(C#Cc2cncnc2Nc2ccc(OCc3cccc(F)c3)c(Cl)c2)n1	-0.74
CC1=C(C(=O)Nc2ccc3[nH]ncc3c2)C(c2ccc(Cl)c(Cl)c2)CC(=O)N1 (stereo unspecified)	3.22
O=C1Nc2ccc(C(=O)c3ccco3)cc2C1=Cc1cc(Cl)c(O)c(Cl)c1	16.6
CS(=O)(=O)Nc1ccc(N/C=C2\C(=O)Nc3ccccc32)cc1	17.6
COc1cc2ncn(-c3cc(OCc4ccccc4Cl)c(C(N)=O)s3)c2cc1OC	0.54
Fc1cccc(COc2ccc(Nc3ncnc4sc(-c5cccs5)cc34)cc2Cl)c1	9.52
[O-][S+]1CCN(Cc2ccc(-c3ccc4ncnc(Nc5ccc(OCc6ccccc6)c(F)c5)c4c3)o2)CC1	2.02
Cc1ccc(C(=O)NC2CCCCC2)cc1-c1ccc(C(=O)NCC2CC2)cc1	4.54
Cc1nn(C)c2cc(N(C)c3ccnc(Nc4cccc(S(N)(=O)=O)c4)n3)ccc12	47
CCN1CCC(CC(=O)Nc2n[nH]c3nc(-c4cccs4)c(Br)cc23)CC1	-4.07
COc1ccc(-c2nn3ncccc3c2-c2ccnc(Nc3ccc(Cl)c(C(F)(F)F)c3)n2)cc1	1.4
